Source: PubChem BioAssay (National Center for Advancing Translational Sciences (NCATS))
ALDH1A1 inh – inhibitors of human aldehyde dehydrogenase 1A1; P00352; Purified ALDH1A1, NADH fluorescence, propionaldehyde substrate; Potency, µM (series often up to 75.3 µM), hits mostly inhibitors; 7.3% of 220,000 active
Target sequence (P00352 whole entry, looked up): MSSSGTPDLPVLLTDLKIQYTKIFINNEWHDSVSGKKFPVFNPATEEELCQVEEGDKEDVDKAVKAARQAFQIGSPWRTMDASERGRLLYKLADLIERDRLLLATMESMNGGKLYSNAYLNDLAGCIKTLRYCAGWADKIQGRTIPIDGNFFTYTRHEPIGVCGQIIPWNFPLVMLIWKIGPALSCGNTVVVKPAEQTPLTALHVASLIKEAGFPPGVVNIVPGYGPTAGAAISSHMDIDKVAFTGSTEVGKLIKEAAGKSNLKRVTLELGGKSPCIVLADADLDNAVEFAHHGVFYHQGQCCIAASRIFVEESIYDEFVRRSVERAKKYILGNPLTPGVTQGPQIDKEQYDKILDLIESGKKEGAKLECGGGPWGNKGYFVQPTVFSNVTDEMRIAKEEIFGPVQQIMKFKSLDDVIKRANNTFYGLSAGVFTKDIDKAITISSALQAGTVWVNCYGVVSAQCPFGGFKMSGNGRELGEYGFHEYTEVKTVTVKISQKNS
PNC inhibitor – blocks assembly of the perinucleolar compartment; AID 2417; 3.1% of 140,000 active; PC3M PTB-GFP, PNC prevalence imaging, 16 h; stronger effect = lower value; activity change (PNC), negative = inhibition, % at 10 µM;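 active = readout at or below -70, meaning at least 70% loss of cells showing the perinucleolar compartment, a nuclear body marking cancer cells; inconclusive = readout between -30 and a set limit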
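Compounds are pinned in duplicate onto adhered PC3M cells stably expressing GFP-tagged PTB and incubated 16 h at 37 C. Cells are then fixed, nuclei stained with Hoechst, and PNC-positive cells counted.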
HPGD inh – HPGD (human) dehydrogenase inhibition | P15428 | purified HPGD, NADH fluorescence kinetic, PGE2 substrate | Potency, µM, most hits filed as inhibitors | 4.3% of 150,000 active
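20 nM HPGD preincubated 15 min at room temperature with compound in 50 mM Tris-HCl pH 8, 0.01% Tween 20. Started with 1 mM NAD+ and 30 uM prostaglandin E2; NADH fluorescence (360/450 nm) read 5 times over 30-s intervals, last minus first.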
ALOX12 inhib – inhibitors of human 12-lipoxygenase (ALOX12) | Potency, µM (series often up to 57.1 µM), actives largely listed as inhibitors | 0.12% of 150,000 active | purified 12-hLO, xylenol orange hydroperoxide absorbance | P18054 | AID 1452; active = well fitted inhibition curve with a large enough effect; inconclusive = small, poorly fitted or top-dose-only effect; also: nearly all actives have a fitted effect of over 55% in size
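Lipoxygenase turnover measured by absorbance at 573 and 405 nm after Fe-XO development. Human 12hLO 150 nM, arachidonate 40 uM, pH 7.0 Hepes buffer with detergent; 15 min compound preincubation, 30 min reaction.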
Lamin A splicing – changes lamin A minigene splicing in HeLa cells. HeLa LMNA splicing GFP/RFP minigene ratio, 48 h. 0.01% of 200,000 active. AID 1487. Potency, µM (highest dose often 46.1 µM), actives largely listed as inhibitors; active = well fitted inhibition curve with a large enough effect in the signal ratio, with a control signal flat, not every such curve was filed as active; inconclusive = small, poorly fitted or top-dose-only effect, or effect the other way, or a change in a side signal; the % refers to the signal ratio
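S3 HeLa cells stably expressing lamin A-EGFP splicing minigene plus DsRed2, 600 cells/well, 48 h compound exposure at 37C. Laser-scanning cytometry; analysed as GFP (500-530 nm)/RFP (575-640 nm) total intensity ratio; 0.5% DMSO vehicle.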
Numbers stand for hits; – = inactive; ? = inconclusive; · = not tested or not shown; [ ] = another dose, or the depositor's remark. Compounds with a hit are over-represented: about 10% of the library has one in this group of screens. Unless noted, calls follow the shape of the dose curve; as a rule, active = well fitted inhibition curve with a large enough effect (not every such curve was filed as active); inconclusive = small, poorly fitted or top-dose-only effect, or another doubt; inactive = no such curve, though single readings can be large or run the other way.

SMILES	ALDH1A1 inh	PNC inhibitor	HPGD inh	ALOX12 inhib	Lamin A splicing
COC(=O)N1CCC2(CC1)CN(c1ccccn1)C2	?	·	–	–	·
Cn1ncc(N=Cc2ccc([N+](=O)[O-])cc2)c1C(=O)Nc1ccccc1	–	·	·	·	·
O=C(N/N=C/c1ccc[nH]1)c1ccc(COc2cccc3cccnc23)cc1	–	·	·	·	·
N#Cc1ccc(CN2CC[C@@]3(CCCN(C(=O)c4cccc(F)c4)C3)C2)cc1	–	·	28µM	–	·
CC1CCCN(C(=O)c2ccc3c(=O)n(C4CCCC4)c(=S)[nH]c3c2)C1 (stereo unspecified)	3.5µM	·	·	·	·
O=C(Cn1nc(C(F)F)cc1C(F)F)NNC(=S)Nc1ccc([N+](=O)[O-])cc1	17.8µM	·	·	·	?
O=C(NCCn1ccc2ccccc21)c1ccc(S(=O)(=O)N2CCCCC2)cc1	?	-81	?	–	–
CCOC(=O)C(=O)/C(=C\N(C)C)c1onc(-c2ccccc2Cl)c1C(=O)OC	?	?	14µM	–	–
O=C(/C=C/c1ccc(O)cc1)c1ccccc1O	20µM	·	?	?	·
CN(Cc1ccccc1)CC(O)COc1ccc(CNCc2ccc(Cl)s2)cc1 (stereo unspecified)	–	·	·	·	·
CC1=CC(C)(C)N(C(=O)CSc2nnc(N)s2)c2ccccc21	?	–	–	–	–
COc1ccc(NC(=O)/C(Cl)=C(/Cl)S(=O)Cc2ccccc2)cn1 (stereo unspecified)	13µM	?	?	–	?
CCC/C=C(\CCC)C(NC(=O)C(C)(C)C)c1ccc(C(=O)OC)cc1 (stereo unspecified)	–	·	–	–	·
COc1ccc([N+](=O)[O-])cc1/C=N/NC(=O)CNC(=O)c1cccc(F)c1	?	?	25.1µM	–	–
COc1cnc(-c2ccccn2)nc1Sc1ccc(F)cc1	7.9µM	·	·	·	–
CCCCc1cc2c(cn1)=C(OC(=O)c1ccc(Cl)nc1)C(C)(OC(=O)CC)C(=O)C=2 (stereo unspecified)	3.16µM	·	–	–[11.4 µM]	–[9.22 µM]
COc1ccc(C(=O)/C=C/N(C)C)cc1OC	–	–	–	–	?
Cc1cc(C=C2C(=O)c3ccccc3C2=O)c(C)n1C	?	–	–	–	–
CCCCN(C)CCNC(=O)c1c(C)oc2ncnc(N3CCOCC3)c12	·	·	·	·	–
CC(C)[C@@H]1O[C@H](/C=C\c2ccccc2)OCC1(C)C	·	·	·	–[11.4 µM]	·
COc1ccc(N2C(=O)CC(Sc3nccc(C)n3)C2=O)cc1 (stereo unspecified)	22µM	–	–	–	–
Cc1ccccc1-n1c(SCC(=O)N2CCCC2)nnc1-c1ccccn1	–	–	?	–	–
O=S(=O)(NCc1nc2cccnc2n1Cc1ccccc1Cl)c1ccc(F)c(Cl)c1	·	·	·	·	–
Cc1cccc(N(CC(=O)O)CC(=O)O)c1	–	?	–	–	–
COc1ccc(C(=O)/C=C/N(C)C)cc1	7.9µM	-80	25µM	–	–
SMILES	ALDH1A1 inh	PNC inhibitor	HPGD inh	ALOX12 inhib	Lamin A splicing
CCOc1ccc(NC(=O)CSc2nc3[nH]ncc3c(=O)n2-c2ccccc2OC)cc1	8.9µM	–	–	–	–
COc1ccccc1NS(=O)(=O)c1ccc(O)c(C(=O)OCC(=O)c2ccc(Cl)cc2Cl)c1	1.1µM	·	·	·	–
O=C(NCc1ccco1)c1ccccc1-c1nc(-c2ccccc2)no1	?	–	–	–	–
CCOC(=O)c1ccc(N2C(=O)CC(N3CCN(C(=O)c4ccco4)CC3)C2=O)cc1 (stereo unspecified)	?	–	–	–	–
CCc1nc2ccc(C(=O)N3CCN(c4ccccc4)CC3)cc2nc1CC	·	·	·	·	–
COc1ccc(-n2ccn(Cc3ccccc3Cl)c(=O)c2=O)cc1OC	·	·	·	·	–
NC(CSCC(=O)O)C(=O)O (stereo unspecified)	–	·	–	–[0.00818 µM]	?
O=C(CSc1nnc(-c2ccco2)c(-c2ccco2)n1)Nc1ccccc1	2µM	–	25.1µM	?	–
Cc1ccc(S(=O)(=O)NC2CCC(C(=O)O)CC2)cc1 (stereo unspecified)	?	-103	–	–	–
CC(C)CCNC(=O)C1CCN(c2nc3ccc(Cl)cc3[nH]2)CC1	·	·	·	·	–
Cc1ccc(CN2CCN(/N=C/C=C/c3ccccc3[N+](=O)[O-])CC2)cc1	6.31µM	·	·	·	–
Cn1c2ccccc2c2n[nH]c(=O)nc21	–	·	·	·	·
CNc1nc(-c2c(C)noc2C)nc2ccccc12	–	·	·	·	–
O=C(CSc1nccn1-c1ccc(F)cc1)Nc1nc2ccccc2s1	·	·	·	·	–
Cc1ccc(S(=O)(=O)Oc2ccc(/C=C(/NC(=O)c3ccccc3)C(=O)NCC(=O)O)cc2)cc1	5µM	·	·	·	–
COCCCN1CN=C(Nc2nc3ccccc3o2)NC1	–	·	·	·	·
CC(=O)S[C@@H]1CC2=CC(=O)CC[C@@]2(C)[C@H]2CC[C@]3(C)[C@H](CC[C@@]34CCC(=O)O4)[C@H]12	·	·	·	–	·
Cc1nc2ccccc2n1CC(=O)OCC(=O)NC1CC1	–	·	·	·	–
CC1CC2C3CCC4=CC(=O)C=C[C@@]4(C)[C@]3(F)C(O)C[C@]2(C)[C@]1(O)C(=O)COP(=O)(O)O (stereo partly specified)	–	·	–	–	·
COc1ccccc1C1C(C(=O)c2cc3ccccc3o2)=C(O)C(=O)N1CCN(C)C (stereo unspecified)	20µM	–	–	–	–
CC(=O)Nc1ccc(S(=O)(=O)Nc2nc3ccc([N+](=O)[O-])cc3s2)cc1	14.1µM	·	·	·	·
COC(=O)C1=C(C)NC(C)=C(C(=O)OC)C1c1ccc(-c2cc(Cl)ccc2Cl)o1	?	–	–	–	–
C=CCn1c(SCC(=O)C(C)(C)C)nnc1-c1cccs1	12.6µM	–	14.1µM	–	–
CC(C)NC(=S)N/N=C1\CCCCC1C1CCCCC1 (stereo unspecified)	6.3µM	–	?	?	?
COc1ccc(C2=Nn3c(nnc3-c3ccncc3)SC2)cc1OC	?	–	?	–	?
SMILES	ALDH1A1 inh	PNC inhibitor	HPGD inh	ALOX12 inhib	Lamin A splicing
O=C1CC(c2ccc(F)cc2)Cc2nc(N3CCOCC3)ncc21 (stereo unspecified)	28µM	–	–	–	–
CCOC(=O)CN1C(=O)C(O)(CC(=O)c2ccc3c(c2)CCCC3)c2ccccc21 (stereo unspecified)	10µM	–	–	–	–
Cc1cc2ccccc2n1CCNC(=O)COc1ccccc1	–	-103	–	–	–
N#Cc1c(-c2ccccc2Cl)cc(C2CC2)nc1N	–	–	·	–	–
O=C(OCC(=O)c1cccs1)c1ccccc1	13µM	–	14µM	–	–
COc1ccccc1N1C(=O)C2C(c3ccccc3F)NN(C(=O)c3ccc(C)cc3)C2C1=O (stereo unspecified)	–	–	?	–	–
Cc1ccc(NS(=O)(=O)c2ccc(N3CCN(c4ccc(O)cc4)CC3)c([N+](=O)[O-])c2)c(C)c1	14µM	–	–	–	?
O=C(NC1CCCC1)C(c1ccncc1)N(C(=O)c1csnn1)C1CCCC1 (stereo unspecified)	12.6µM	·	·	·	·
